Test results: PubChem BioAssay (NCI)
The panel holds about 83,000 compounds, 20% with a hit somewhere; the sample as a whole holds those more often.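 Cell lines were cultured in 96-well plates, exposed to a single compound concentration, and assessed for percent growth 48 hours later.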 A number with no mark means an inactive call. Calls of active or inactive are those of the source. The calls were made as follows: active = growth percent below 10; inactive = the rest.

Key:
Assay in all cases: NCI-60 one-dose screen, 48 h (100 = growth as untreated, 0 = no growth, -100 = all killed)
Details in all cases: 10 µM unless noted
SR leukemia = tested on: SR leukemia
RPMI-8226 leukemia = tested on: RPMI-8226 leukemia
OVCAR-8 ovarian = tested on: OVCAR-8 ovarian
OVCAR-5 ovarian = tested on: OVCAR-5 ovarian
OVCAR-4 ovarian = tested on: OVCAR-4 ovarian
SK-OV-3 ovarian = tested on: SK-OV-3 ovarian
IGROV1 ovarian = tested on: IGROV1 ovarian
HS 578T breast = tested on: HS 578T breast
NCI/ADR-RES ovarian = tested on: NCI/ADR-RES ovarian
T-47D breast = tested on: T-47D breast
BT-549 breast = tested on: BT-549 breast
MDA-MB-435 melanoma = tested on: MDA-MB-435 melanoma
SW-620 colon = tested on: SW-620 colon
MCF7 breast = tested on: MCF7 breast
HCT-116 colon = tested on: HCT-116 colon
HCC-2998 colon = tested on: HCC-2998 colon
KM12 colon = tested on: KM12 colon
OVCAR-3 ovarian = tested on: OVCAR-3 ovarian

Row | SMILES | growth (SR leukemia) | growth (RPMI-8226 leukemia) | growth (OVCAR-8 ovarian) | growth (OVCAR-5 ovarian) [%] | growth (OVCAR-4 ovarian) [%] | growth (SK-OV-3 ovarian) [%] | growth (IGROV1 ovarian) [%] | growth (HS 578T breast) [%] | growth (NCI/ADR-RES ovarian) [%] | growth (T-47D breast) [%] | growth (BT-549 breast) | growth (MDA-MB-435 melanoma) | growth (SW-620 colon) | growth (MCF7 breast) | growth (HCT-116 colon) | growth (HCC-2998 colon) | growth (KM12 colon) [%] | growth (OVCAR-3 ovarian) [%]
1 | O=c1nc(-c2ccccc2)c2cc(-c3ccc(N4CCOCC4)cc3)ccc2[nH]1 | 71.2% | 51.3% | 82% | 99.5 | 91 | 77.1 | 81.6 | 84 | 95.3 | 52.4 | 88% | 76.6% | 86.8% | 71.2% | 74.3% | 98% | 85.7 | 
2 | Clc1ccc(C2=NN[C@H](c3cn(-c4ccccc4)nc3-c3ccccc3)C2)cc1 | 104% | 87.5% | 33.6% | 83.6 | 68.1 | 61.6 | 79.5 | 74.2 | 55.9 | 46.4 | 92.7% | 47.3% | 48.7% | 66.2% | 0.0078% (active) | 90.7% | 74 | 
3 | O=c1c2cc(Cl)ccc2oc2ccc(OCCCCCN3CCCCC3)cc12 | 7.54% (active) | 38% | 55.1% | 75.4 | 80.6 | 98.3 | 72 | 80.5 | 71 | 60.1 | 64.6% | -24% (active) | 33.7% | 56.5% | 11.5% | 74.7% | 65 | 
4 | COc1ccc(CNc2c3ccccc3nc3ccc(OC)cc23)cc1 | -15.5% (active) | -47.7% (active) | 25.4% | 30.7 | 18.4 | 47.2 |  | 25.9 | 16.2 | 34.2 | 43% | 19% | 15.8% | -29.8% (active) | 12.7% | -57.6% (active) | 27.6 | 40.4
5 | CN1C2CCC1/C(=C\c1ccc(Cl)cc1)C(=O)/C2=C/c1ccc(Cl)cc1 | 24.5% | 20.2% | -27.1% (active) | 102 | 63.5 | 93.4 |  | 75.5 | 43.7 | 59.7 | 70.6% | 63.9% | 57.5% | 22.7% | 17.4% | 112% | 54.3 | 46
6 | ClCCn1cnc2c(SCc3ccccc3Cl)ncnc21 | -21.5% (active) | 7.3% (active) | 47.5% | 69.6 | 81.7 | 46.1 |  | 53.2 | 54.6 |  | 44.1% | 37.5% | 28.9% | 21.6% | 32.8% | 51.1% | 34.8 | 35.9
7 | CC(C)C/C=C/C=C/C(=O)N[C@@H](CC(N)=O)C(=O)N[C@@H]1C(=O)N[C@H](c2ccc(O)cc2)C(=O)N[C@H](CCCN)C(=O)N[C@H]([C@@H](C)O)C(=O)N[C@H](c2ccc(O)cc2)C(=O)N[C@H](c2ccc(O)cc2)C(=O)N[C@H]([C@H](C)O)C(=O)N[C@H](Cc2ccccc2)C(=O)N[C@H](CCCN)C(=O)N[C@H](c2ccc(O[C@H]3O[C@@H](CO)[C@@H](O)[C@@H](O)[C@H]3O[C@@H]3O[C@H](CO)[C@H](O)[C@H](O)[C@@H]3O)cc2)C(=O)N[C@H]([C@H](C)O)C(=O)N[C@H](c2ccc(O)cc2)C(=O)NCC(=O)N[C@H](CC(C)C)C(=O)N[C@H](C)C(=O)N[C@H](c2ccc(O)c(Cl)c2)C(=O)O[C@@H]1C(N)=O | 33.1% | 109% | 63.9% | 36.2 | 117 | 87.4 |  | 67.3 | 96.9 | 94.9 | -2.76% (active) | 57.2% | 96.3% | 54.9% |  | 104% | 44.3 | 117
8 | CS(=O)(=O)c1ccc(C(=O)N2N=C(c3ccccc3)CC2c2ccc3c(c2)OCO3)cc1 (centres undefined) | 90.9% | 95.7% | 100% | 100 | 99.3 | 83.7 |  | 95.7 | 103 | 78.5 | 86.3% | 113% | 100% | 84.1% | 81.7% | 99.3% | 93.6 | 106
9 | COc1cnc2c(c1)C(=O)c1c-2n(CCCN2CCCC2)c(=O)c2cc(Cl)ccc12 | -42.9% (active) | 20.3% | 26.1% | 64.8 | 45.4 | 19.6 |  | 49.1 | 35.1 | 29.3 | 44.5% | 61.1% | -89.4% (active) | -46.1% (active) | -92.8% (active) | 62.1% | 42.4 | 55
10 | CC(C)(C)OC(=O)N1CCCN(CCNc2nccc(-c3c(-c4cccc(O)c4)nc4sccn34)n2)S1(=O)=O | 77.3% | 96.8% | 96.8% | 114 | 108 | 69.5 |  | 109 | 99 | 86.6 | 136% | 54.1% | 131% | 97.8% | 81.7% | 108% | 111 | 119
11 | C=CCOc1ccc2c(C)cc(=O)oc2c1 | 128% | 93.8% | 103% | 113 |  | 117 | 113 |  | 104 | 105 | 109% | 98.3% | 109% |  | 105% | 100% | 105 | 105
12 | NS(=O)(=O)c1ccc(CCn2c(SCC(=O)N/N=C/c3ccccc3O)nc3ccccc3c2=O)cc1 | 19.9% | 32.1% | 36.9% | 69.2 |  | 59.2 | 64.4 | 37.5 | 92.3 | 49.2 | 53.9% | 3.97% (active) | 26.1% | 21.7% | 16.9% | 86.8% | 34 | 23.8
13 | O=C(Nc1cccc(Cl)c1)Nc1ccccc1Cl | 82.1% | 55.9% | 87.3% | 115 |  | 101 | 85.9 | 90.7 | 80.6 | 81.5 | 99.2% | 92.2% | 89.5% | 77.8% | 90% | 99.8% | 89.9 | 78.4
14 | C(=Nc1ccc(-c2ccc(N=Cc3ccccc3)cc2)cc1)c1ccccc1 | 86.3% | 103% | 109% | 116 |  | 103 | 87.6 | 82.1 | 101 | 107 | 97.5% | 107% | 106% | 89.9% | 100% | 110% | 107 | 111
15 | Cc1ccc(NC(=O)c2sc3nc4c(cc3c2N)C(=O)CCC4)cc1Cl | 105% | 105% | 103% | 101 |  | 114 | 106 | 113 | 104 | 105 | 115% | 99.2% | 113% | 102% | 105% | 103% | 116 | 113
16 | COc1cccc(N2CCN(c3ncnc4cc[nH]c34)CC2)c1 | 39.4% | 35.4% | 40.3% | 104 | 69.2 | 86.5 |  | 92.5 |  | 20.4 | 42.9% | 42.6% | 90.6% | 46.7% | 35.8% | 62.7% | 71.8 | 70.9
17 | CCOc1cc(/C=N\NC(=O)C[N+](C)(C)C)ccc1O | 14.3% | 94% | 113% | 101 |  | 105 | 118 | 117 | 103 | 94.1 | 117% | 109% | 110% | 105% | 111% | 104% | 109 | 116
